Measured values as given in PubChem BioAssay (Tox21).
“And” between values parts separate entries of the source, which are not always exact repeats. Identical values can stand only once. Results filed as inconclusive are left out. A call without a number means that no potency is given here. A structure can be active in one record and inactive in another. The source made the active and inactive calls. Calls come from the whole dose curve; as a rule, active = well fitted cell-killing curve with a large enough effect in the repeat runs; inconclusive = weak or mixed curves, or effect the other way; inactive = no such curve, though single readings can be large or run the other way.

Assay: qHTS assay to identify small molecule antagonists of the thyroid receptor (TR) signaling pathway - cell viability counter screen (AID 743064); note: nearly all actives have a fitted effect of over 50% in size
Conditions: GH3.TRE-Luc viability, CellTiter-Fluor, 24 h; series mostly up to 70.3 µM
Text: National Center for Advancing Translational Sciences [NCATS]
NIH Chemical Genomics Center [NCGC]
U.S. Environmental Protection Agency [EPA]
National Institutes of Environmental Health Sciences [NIEHS]
National Toxicology Program [NTP]
U.S. Food and Drug Administration [FDA]
Thyroid receptor (TR), a nuclear hormone receptor, plays an important role in development, proliferation, differentiation, metabolism, brain function, and cardiovascular system. […] To profile the Tox21 10K compound library in TR signaling, a cell-based GH3-TRE-Luc assay (GH3.TRE-Luc cell line, developed by the laboratory of Dr. Albertinka J. Murk, Wageningen University) was used to measure the inhibition of TR. GH3 (rat pituitary tumor) cells stably expressing a TR activity sensor consisting of two TR response elements and a luciferase reporter gene. The cytotoxicity of the Tox21 compound library against the GH3.TRE-Luc cell line was tested in parallel by measuring the cell viability using CellTiter-Fluor assay (Promega, Madison, WI) in the same wells.
Tox21 Assay Protocol Summary:
GH3.TRE-Luc cells were dispensed at 1500 cells/4 uL/well into 1536-well white solid bottom plates using a Multidrop Combi dispenser (Thermo Fisher Scientific Inc., Waltham, MA). After the assay plates were incubated at 37 C for 4 hours, 23 nL of library compound or DMSO controls was transferred to the assay plates by a pintool station (Kalypsys, San Diego, CA), followed by addition of 1 ul of T3 (1 nM, final concentration in the wells) to stimulate TR transactivation. The assay plates were incubated at 37 C for 23.5 h, and then 1 uL of CellTiter-Fluor reagent (Promega, Madision, WI) of measuring cytotoxicity was added to each well using a Bioraptr Flying Reagent Dispenser (FRD) workstation (Beckman Coulter, Indianapolis, IN, USA). The plates were incubated at 37C and 5% CO2 for additional 30 min, and fluorescence intensity was measured by a ViewLux plate reader (PerkinElmer, Shelton, CT).
Potency is the fitted concentration of half-maximal effect.

For `CCCCCCCCCCCCCCCO`, which Potency is on record?
The Potency was “inactive”.

Which Potency does the source give for `O=C(O)c1ccccc1C(c1ccc(O)cc1)c1ccc(O)cc1` here?
Its Potency is “inactive”.

With `COc1ccc(NC(C)=O)cc1N` as the molecule, how does the Potency read?
Its Potency is “inactive”.

Which Potency does the source give for `CC(=O)CC(=O)Nc1ccccc1C` here?
Its Potency is “inactive”.

For `CCCCCCCCCCCCS`, which Potency is on record?
The Potency was “inactive”.

With `C[Si](O[Si](C)(C)C)O[Si](C)(C)C` as the molecule, how does the Potency read?
The Potency was “inactive”.

For `Cc1ccc2oc(=O)ccc2c1`, which Potency is on record?
Its Potency is “inactive”.

With `O=c1[nH]nnc2ccccc12` as the molecule, how does the Potency read?
The Potency was “inactive”.

For `O=c1[nH]c(=O)n([C@H]2CCCO2)cc1F`, which Potency is on record?
The Potency was “inactive”.

For `CC(C)(C)[C@@H](O)[C@@H](Cc1ccc(Cl)cc1)n1cncn1`, which Potency is on record?
The Potency was “inactive”.

For `CCN(CC)CCCC(C)Nc1ccnc2cc(Cl)ccc12` (stereo not given), which activity change, negative = cytotoxic is on record?
Its activity change, negative = cytotoxic is -23.7% [at 8.44 µM] (inactive).

With `Cc1cnc(C(=O)NCCc2ccc(S(=O)(=O)NC(=O)NC3CCCCC3)cc2)cn1` as the molecule, how does the Potency read?
The Potency was “inactive”.

Which Potency does the source give for `COS(C)(=O)=O` here?
The Potency was “inactive”.

For `Cc1occc(=O)c1O`, which Potency is on record?
Its Potency is “inactive”.

For `CCCCCCCC(=O)OC`, which Potency is on record?
The Potency was “inactive”.

Which Potency does the source give for `c1ccc(OCCOc2ccccc2)cc1` here?
Its Potency is “inactive”.

For `CCCCCCCCC/C=C/CC1CC(=O)OC1=O` (stereo not given), which Potency is on record?
Its Potency is “inactive”.

For `Cc1cccnc1`, which Potency is on record?
Its Potency is “inactive”.

Which Potency does the source give for `CC1=C(C)S(=O)(=O)CCS1(=O)=O` here?
The Potency was “inactive”.

For `CC1=CC(=O)NS(=O)(=O)O1`, which Potency is on record?
The Potency was “inactive”.

Which Potency does the source give for `CCC(O)OC(O)CC` (stereo not given) here?
Its Potency is “inactive”.

With `CCC(O)OCCCOC` (stereo not given) as the molecule, how does the Potency read?
The Potency was “inactive”.

With `CCCCCC(N)=O` as the molecule, how does the Potency read?
The Potency was “inactive”.

For `ON=C1CCCCC1`, which Potency is on record?
The Potency was “inactive”.

With `CCCCOC(=O)COc1ccc(Cl)cc1Cl` as the molecule, how does the Potency read?
The Potency was “inactive”.

With `O=C(O)c1cc(O)c(O)c(O)c1` as the molecule, how does the Potency read?
Its Potency is “inactive and 55 µM (active)”.

With `O=C(CC(C(=O)OC1CCCCC1)S(=O)(=O)O)OC1CCCCC1` (stereo not given) as the molecule, how does the Potency read?
Its Potency is “inactive”.

With `O=S(=O)(O)c1ccc2ccccc2c1` as the molecule, how does the Potency read?
The Potency was “inactive”.

With `OC[C@H]1O[C@@](CO)(O[C@H]2O[C@H](CO)[C@@H](O)[C@H](O)[C@H]2O)[C@@H](O)[C@@H]1O` as the molecule, how does the Potency read?
The Potency was “inactive”.

With `CC(c1cc2ccccc2s1)N(O)C(N)=O` (stereo not given) as the molecule, how does the Potency read?
The Potency was “inactive”.

Which Potency does the source give for `O=c1[nH]c(=O)n([C@H]2C[C@H](O)[C@@H](CO)O2)cc1Br` here?
Its Potency is “inactive”.

Which Potency does the source give for `Nc1cc([N+](=O)[O-])ccc1O` here?
Its Potency is 30.6 µM (active) and 60.8 µM (active).

Which Potency does the source give for `CCCCC(CC)COC(=O)CS` (stereo not given) here?
The Potency was “inactive”.

Which Potency does the source give for `CCCSc1ccc2nc(NC(=O)OC)[nH]c2c1` here?
The Potency was 452 nM (active).

Which Potency does the source give for `Cc1ccc(N(C)C)cc1` here?
Its Potency is “inactive”.

With `CC(=O)Nc1cccc(O)c1` as the molecule, how does the Potency read?
The Potency was “inactive”.

Which Potency does the source give for `CC(O)COCC(C)O` (stereo not given) here?
The Potency was “inactive”.

Which Potency does the source give for `CCCCN(CCCC)CCCC` here?
The Potency was “inactive”.

For `CCCCCCCCCCCCc1ccccc1`, which Potency is on record?
The Potency was “inactive”.

Which Potency does the source give for `C[C@H]1C[C@@H]2[C@H]([C@@H](O)C[C@@]3(C)[C@H]2CC[C@]3(O)C(=O)CO)[C@@]2(C)C=CC(=O)C=C12` here?
The Potency was “inactive”.
